Data as given in PubChem BioAssay AID1159580 (chemical genetic matrix, 2015).
In all, about 5,500 compounds went through this assay and about 2,000 (36%) were called active. Another 18% or so got no clear call; they are omitted. No stated cut-off is given here; in the data, active means normalized growth mostly below about 0.91 (no sharp cut-off); inconclusive means no clear call, values can overlap the other calls; inactive means mostly above about 0.92. Some of the results follow.

Experiment: chemical genetic growth profiling, strain panel (AID 1159580);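 further: tested at 20 µM; growth read once vehicle control cultures reached saturation at 30 °C; 1 = growth at the plate median or of vehicle wells; lower values mean less growth of the strain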
Details: growth OD

Measured: normalized growth

CN(C(=O)CN(CCO)CC(=O)N(C)C(C)(C)Cc1ccccc1)C(C)(C)Cc1ccccc1
inactive: S. cerevisiae deletion strains, locus YJR066W, strain TOR1, hits give low values 0.977 | S. cerevisiae deletion strains, locus YJR075W, strain HOC1, hits give low values 0.979 | S. cerevisiae deletion strains, locus YKL009W, strain mrt4, hits give low values 0.965 | S. cerevisiae deletion strains, locus YKL068W, hits give low values 0.979 | S. cerevisiae deletion strains, locus YKL085W, strain MDH1 (second series), hits give low values 0.971 | S. cerevisiae deletion strains, locus YKL085W, strain MDH1, hits give low values 0.971 | S. cerevisiae deletion strains, locus YKL160W, strain elf1, hits give low values 1.01 | S. cerevisiae deletion strains, locus YKL190W, strain CNB1, hits give low values 0.992 | S. cerevisiae deletion strains, locus YKR001C, strain vps1, hits give low values 0.998 | S. cerevisiae deletion strains, locus YKR026C, strain gcn3, hits give low values 1.02 | S. cerevisiae deletion strains, locus YKR091W, strain srl3, hits give low values 0.999 | S. cerevisiae deletion strains, locus YLL001W, strain dnm1, hits give low values 1.02 | S. cerevisiae deletion strains, locus YLL026W, hits give low values 1.02 | S. cerevisiae deletion strains, locus YLL041C, strain sdh2, hits give low values 1.01 | S. cerevisiae deletion strains, locus YLR027C, strain aat2, hits give low values 1.02 | S. cerevisiae deletion strains, locus YLR039C, strain RIC1, hits give low values 1.03 | S. cerevisiae deletion strains, locus YLR058C, strain SHM2, hits give low values 0.997 | S. cerevisiae deletion strains, locus YLR102C, strain apc9, hits give low values 0.986 | S. cerevisiae deletion strains, locus YLR113W, strain HOG1, hits give low values 0.987 | S. cerevisiae deletion strains, locus YLR221C, strain rsa3, hits give low values 0.993 | S. cerevisiae deletion strains, locus YLR258W, strain gsy2, hits give low values 1 | S. cerevisiae deletion strains, locus YLR262C, strain YPT6 (second series), hits give low values 1.03 | S. cerevisiae deletion strains, locus YLR262C, strain YPT6, hits give low values 1.02 | S. cerevisiae deletion strains, locus YLR268W, strain sec22, hits give low values 0.962 | S. cerevisiae deletion strains, locus YLR320W, strain mms22, hits give low values 0.99 | S. cerevisiae deletion strains, locus YLR330W, strain CHS5, hits give low values 0.984 | S. cerevisiae deletion strains, locus YLR342W, strain FKS1 (second series), hits give low values 0.985 | S. cerevisiae deletion strains, locus YLR342W, strain FKS1, hits give low values 1.01 | S. cerevisiae deletion strains, locus YLR357W, strain rsc2, hits give low values 1.01 | S. cerevisiae deletion strains, locus YLR370C, strain arc18, hits give low values 1.02 | S. cerevisiae deletion strains, locus YLR371W, strain rom2, hits give low values 0.978 | S. cerevisiae deletion strains, locus YLR384C, strain iki3, hits give low values 1.01 | S. cerevisiae deletion strains, locus YLR418C, strain cdc73, hits give low values 0.989 | S. cerevisiae deletion strains, locus YML016C, strain PPZ1, hits give low values 0.994 | S. cerevisiae deletion strains, locus YML032C, strain rad52, hits give low values 0.98 | S. cerevisiae deletion strains, locus YML120C, strain ndi1, hits give low values 1.02 | S. cerevisiae deletion strains, locus YML124C, strain tub3, hits give low values 0.989 | S. cerevisiae deletion strains, locus YMR058W, strain fet3, hits give low values 1.02 | S. cerevisiae deletion strains, locus YMR078C, strain ctf18, hits give low values 0.974 | S. cerevisiae deletion strains, locus YMR125W, strain sto1, hits give low values 1.02 | S. cerevisiae deletion strains, locus YMR129W, hits give low values 1.01 | S. cerevisiae deletion strains, locus YMR205C, strain PFK2, hits give low values 1 | S. cerevisiae deletion strains, locus YMR223W, strain ubp8, hits give low values 0.97 | S. cerevisiae deletion strains, locus YMR231W, strain pep5, hits give low values 1.01 | S. cerevisiae deletion strains, locus YMR263W, strain SAP30, hits give low values 0.995 | S. cerevisiae deletion strains, locus YMR307W, strain GAS1, hits give low values 0.835 | S. cerevisiae deletion strains, locus YNL067W, strain RPL9B, hits give low values 0.994 | S. cerevisiae deletion strains, locus YNL071W, strain lat1, hits give low values 1.01 | S. cerevisiae deletion strains, locus YNL153C, strain GIM3, hits give low values 1.03 | S. cerevisiae deletion strains, locus YNL183C, strain NPR1, hits give low values 0.944 | S. cerevisiae deletion strains, locus YNL209W, strain ssb2, hits give low values 1.01 | S. cerevisiae deletion strains, locus YNL233W, strain BNI4, hits give low values 0.987 | S. cerevisiae deletion strains, locus YNL248C, strain rpa49, hits give low values 1 | S. cerevisiae deletion strains, locus YNL250W, strain rad50, hits give low values 0.996 | S. cerevisiae deletion strains, locus YNL271C, strain bni1, hits give low values 0.982 | S. cerevisiae deletion strains, locus YNL298W, strain CLA4, hits give low values 0.983 | S. cerevisiae deletion strains, locus YNL307C, strain MCK1, hits give low values 0.99 | S. cerevisiae deletion strains, locus YNL322C, strain KRE1 (second series), hits give low values 1.01 | S. cerevisiae deletion strains, locus YNR049C, strain mso1, hits give low values 1.02 | S. cerevisiae deletion strains, locus YNR052C, strain pop2, hits give low values 0.972 | S. cerevisiae deletion strains, locus YOL006C, strain TOP1, hits give low values 1.05 | S. cerevisiae deletion strains, locus YOL012C, strain htz1 0.857 | S. cerevisiae deletion strains, locus YOL147C, strain pex11, hits give low values 0.987 | S. cerevisiae deletion strains, locus YOR001W, strain rrp6, hits give low values 0.992 | S. cerevisiae deletion strains, locus YOR061W, strain CKA2, hits give low values 0.992 | S. cerevisiae deletion strains, locus YOR069W, strain VPS5, hits give low values 0.991 | S. cerevisiae deletion strains, locus YOR070C, strain gyp1, hits give low values 1.02 | S. cerevisiae deletion strains, locus YOR080W, strain dia2, hits give low values 1.01 | S. cerevisiae deletion strains, locus YOR083W, strain WHI5, hits give low values 1 | S. cerevisiae deletion strains, locus YOR106W, strain vam3, hits give low values 1.02 | S. cerevisiae deletion strains, locus YOR136W, strain idh2, hits give low values 0.984 | S. cerevisiae deletion strains, locus YOR144C, strain elg1, hits give low values 0.99 | S. cerevisiae deletion strains, locus YOR184W, strain ser1, hits give low values 0.976 | S. cerevisiae deletion strains, locus YOR231W, strain MKK1, hits give low values 0.991 | S. cerevisiae deletion strains, locus YOR265W, strain rbl2, hits give low values 1.02 | S. cerevisiae deletion strains, locus YOR270C, strain vph1, hits give low values 1.09 | S. cerevisiae deletion strains, locus YOR290C, strain snf2, hits give low values 1.01 | S. cerevisiae deletion strains, locus YOR316C, strain cot1, hits give low values 0.971 | S. cerevisiae deletion strains, locus YPL051W, strain arl3, hits give low values 0.999 | S. cerevisiae deletion strains, locus YPL078C, strain atp4, hits give low values 1.01 | S. cerevisiae deletion strains, locus YPL106C, strain sse1, hits give low values 0.991 | S. cerevisiae deletion strains, locus YPL240C, strain hsp82, hits give low values 1 | S. cerevisiae deletion strains, locus YPL256C, strain CLN2, hits give low values 0.98 | S. cerevisiae deletion strains, locus YPR119W, strain clb2, hits give low values 0.974 | S. cerevisiae deletion strains, locus YPR141C, strain kar3, hits give low values 0.981 | S. cerevisiae deletion strains, locus YPR163C, strain tif3, hits give low values 0.969 | S. cerevisiae deletion strains, locus YPR167C, strain met16, hits give low values 0.969 | S. cerevisiae deletion strains, strain wtn01, hits give low values 0.985 | S. cerevisiae strains, strain wild type, hits give low values 0.991
